Assay outcomes from PubChem BioAssay.
PNC inhibitor: High Content Assay for Compounds that inhibit the Assembly of the Perinucleolar Compartment; PC3M PTB-GFP, PNC prevalence imaging, 16 h; hits give low values; activity change (PNC), negative = inhibition, % at 10 µM; 140,000 tested, 3.1% active;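 active means readout at or below -70, meaning at least 70% loss of cells showing the perinucleolar compartment, a nuclear body marking cancer cells; inconclusive means readout between -30 and a set limit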;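 further: plate controls were DMSO wells for no effect and camptothecin positive control wells for full effect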
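Compounds are pinned in duplicate onto adhered PC3M cells stably expressing GFP-tagged PTB and incubated 16 h at 37 C. Cells are then fixed, nuclei stained with Hoechst, and PNC-positive cells counted.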
HTT cytoprotect: qHTS Multiplex Assay to Identify Dual Action Probes in a Cell Model of Huntington: Cytoprotection (ATP); 230,000 tested, 0.14% active; AID 1471, 2008; Potency, µM (titrated, usually from 56.4 µM), for the others: cytoprotection (ATP increase), most hits filed as activators; PC12 HTT-Q103 induced, cytoprotection, ATP luminescence, 40 h; further: potency means the concentration at half of the fitted maximal effect; % of control where 0% means no effect; nearly all actives have a fitted effect of over 45% in size
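Compounds added alongside 100 nM tebufenozide, which induces toxic Q103 huntingtin exon 1-GFP in stable PC12 cells; surviving cells quantified by luminescent ATP measurement. Medium: phenol red-free DMEM, 5% equine and 5% calf serum.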
HTT aggregate: qHTS Multiplex Assay to Identify Dual Action Probes in a Cell Model of Huntington: Aggregate Formation (GFP). 220,000 tested, 1.1% active. Potency, µM (highest dose often 46.1 µM), for inactives: top-dose activity change, negative = inhibition, usual class: inhibitors. PC12 HttQ103-GFP aggregates, Acumen cytometry, 40 h; further: potency means the concentration at half of the fitted maximal effect; on the % scale 0 is the no-effect control and ±100 the full control effect; nearly all actives have a fitted effect of over 60% in size
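Aggregate formation scored by laser-scanning cytometer (488 excitation, 500–530 emission) in lysed PC12 cells expressing Q103-GFP after 100 nM tebufenozide induction; library tested in dose series, with ATPLite reagent added in the multiplex.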
Numbers without * were called inactive; ? = inconclusive; nt = no result given; [ ] = remark or other dose. This excerpt belongs to a sample that is enriched for hits. Unless noted, the call rests on the fitted dose curve; in most records, active means well fitted curve in the direction sought with a large enough effect; inconclusive means small, poorly fitted or top-dose-only effect, or another doubt; inactive means no such curve, though single readings can be large; an effect the other way counts as inactive or inconclusive.

SMILES | PNC inhibitor | HTT cytoprotect | HTT aggregate
O=C(COC(=O)CCc1nc2ccccc2n1-c1ccccc1)Nc1ccc(N2CCCCC2)cc1 | 36 | 3.2µM* | -1%
O=[N+]([O-])c1ccc(N2CCN(S(=O)(=O)c3ccccc3)CC2)cc1NCCN1CCOCC1 | 17 | -12%[10 µM] | 13%
O=C(NCc1ccc2c(c1)OCO2)c1ccc2c(c1)C(=O)N(Cc1cccnc1)C2=O | 14 | -1%[0.074 µM] | 1%
CCOc1ccc(C2c3c(oc4cc(C)c(C)cc4c3=O)C(=O)N2CCCN2CCOCC2)cc1 (configuration not stated) | 13 | -18% | ?
Cc1nonc1C(=O)N/N=C/c1cccc(O)c1 | -10 | 18%[10 µM] | -7%
Cc1cc2c(cc1C)C(=O)NC(C)(C)C2 | 18 | -3% | 10µM*
Cc1cccc(OCC(=O)N(Cc2cccs2)C2CCS(=O)(=O)C2)c1C (configuration not stated) | 49 | 17%[10 µM] | 9%
CCc1ccc(-c2nc(C(N)=O)c3[nH]c(=O)n(-c4ccccc4OC)c3n2)cc1 | -106* | -73% | -5%
COc1ccc(S(=O)(=O)N(C)CC(=O)Nc2ccc(C(N)=O)cc2)cc1OC | nt | -8% | -9%
CCOC(=O)c1[nH]c(C)c(C)c1C | -16 | 7% | 12%
NNc1nc2sc3c(c2c(=O)n1-c1ccccc1)CCCC3 | nt | 12%[10 µM] | 11%[9.22 µM]
O=C(O)c1ccccc1NCc1ccncc1 | 7 | 1% | -1%
Nc1nonc1-c1noc(-c2ccccc2)n1 | -100* | -1%[10 µM] | -22%
CCCCCC1CC(CC(=O)NC(=S)Nc2ccc([N+](=O)[O-])cc2)C(=O)O1 (configuration not stated) | ? | 0%[10 µM] | 11%
CCn1c(C(=O)N2CCc3ccccc3C2)cc2oc3ccccc3c21 | 2 | -81% | 19%
CCOC(=O)c1sc(NC(=O)C(CC)Sc2nnc3c4ccccc4n(C(C)C)c3n2)nc1C (configuration not stated) | 15 | -13% | ?
CCN1C(=O)CS/C1=N\S(=O)(=O)c1ccc(Cl)cc1 | nt | -15%[10 µM] | 15%
O=C(O)C1CCCN1c1ncnc2c1oc1ccccc12 (configuration not stated) | ? | 20%[10 µM] | 6%
COc1cc(OC)c(N2CC34C=CC(O3)C(C(=O)O)C4C2=O)cc1Cl (configuration not stated) | -92* | -15% | -13%
O=C(Nc1ccccc1)OCc1cnc(Cl)s1 | nt | ? | 7%
O=C1NC(NS(=O)(=O)c2ccc(Cl)cc2)(C(F)(F)F)C(=O)N1CCc1ccccc1 (configuration not stated) | nt | 3%[10 µM] | -7%[9.22 µM]
Cc1cccc(-n2ncc3c(N4CC(C)CC(C)C4)ncnc32)c1 (configuration not stated) | ? | -98% | 22µM*
Cc1cc2ccccc2n1CCNC(=O)Cc1cccc2ccccc12 | -108* | -11%[10 µM] | -23%
CN(C)C(=O)c1cn(N(C)c2ncc(C(F)(F)F)cc2Cl)c(=O)c2ccccc12 | 84 | -15% | 15%
COC(=O)c1cc(Cl)c(NC(=O)/C=C/c2ccc(Cl)cc2Cl)cc1OC | -11 | -34%[10 µM] | -11%
SMILES | PNC inhibitor | HTT cytoprotect | HTT aggregate
O=C(Nc1cccc(Cl)c1)Nc1nnc(-c2ccncc2)s1 | 0 | 41%[10 µM] | 13µM*
COc1ccccc1-c1cc(=O)c2cc(O)ccc2o1 | nt | 2%[1.9 µM] | nt
O=C(NC1CCCCC1)C1CCN(c2cnccn2)CC1 | -95* | 2%[10 µM] | -2%
CCOc1ccc2c(c1)OC(c1ccc(OC)cc1)(C(F)(F)F)NC2=O (configuration not stated) | -92* | -47%[10 µM] | 24%
Cn1ncc(Br)c1C(=O)N/N=C/c1ccc(OS(=O)(=O)c2ccccc2)cc1 | -80* | 11%[10 µM] | -1%
CCCN1CN(Cc2ccccc2)CNC1=S | ? | -16%[10 µM] | -13%
CCOC(=O)N1CCN(C(=S)Nc2cccc(C)c2C)CC1 | 99 | ? | ?
O=C(CSc1nnc(-c2ccco2)n1Cc1ccccc1)OC1CCCCC1 | -27 | 13% | 32µM*
CCN(C(=O)Cn1c(=O)oc2ccccc21)c1cccc(C(F)(F)F)c1 | 25 | -14% | 1%
COc1cc2cc(CN(Cc3cccs3)C(=S)Nc3ccc(C)cc3)c(=O)[nH]c2cc1OC | -24 | 12%[10 µM] | 13%
Cc1ccc2nc(SCC(=O)Nc3ccccc3N3CCOCC3)c(C#N)cc2c1 | -111* | -7%[1.9 µM] | -8%
O=C(c1ccc(CS(=O)(=O)c2ccccc2)o1)N1CCN(c2ncccn2)CC1 | -2 | 2% | -3%
CCN1C/C(=C/c2cccc([N+](=O)[O-])c2)C(=O)/C(=C/c2cccc([N+](=O)[O-])c2)C1 | -123* | -23%[10 µM] | ?
CN(C)CCCN(C(=O)c1sc2ccccc2c1Cl)c1nc2ccc(F)cc2s1 | -94* | nt | -16%
CCc1nnc(NC(=O)CSc2nnc(-c3ccncc3)n2C)s1 | -100* | 40%[10 µM] | 9%
Cc1cc(O)ccc1NC(=O)CCN1C(=O)c2ccc([N+](=O)[O-])cc2C1=O | -98* | nt | 8%
COc1ccc(C2CC(c3ccccc3C)n3nc(N)nc3N2)cc1 (configuration not stated) | -24 | 5%[10 µM] | -7%
O=C(Nc1cccc(Cl)c1)C1CCCN(S(=O)(=O)c2cnc[nH]2)C1 (configuration not stated) | 10 | -4% | -10%
